From publication PMC12136788 come the findings set out here.

T1: UNK ZnF1-3 (human, UniProt Q9C0B0 31-174)
T1 sequence: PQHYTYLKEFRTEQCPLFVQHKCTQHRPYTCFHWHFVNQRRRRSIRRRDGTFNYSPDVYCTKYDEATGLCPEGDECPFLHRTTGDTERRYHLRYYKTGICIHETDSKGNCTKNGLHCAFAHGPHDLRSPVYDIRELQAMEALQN

B1: 60597838_60597958_3500_3pUTR_ENSMUSG00000049323_ENSMUST00000056907|mouse|control|control (ssRNA)
RNA: GGGAGUUCUACAGUCCGACGAUCUUUUUGGGAGCUACUUCCUUAAUGAACCAGGAGCAGCUGCUACUGUCCUUCUGGAGGGCCAUGUGCCACCUCUGCUCAGCCCACAUCACACACUGCCCAGGGCUAUGUUGCAACUAUAACCAACAGAGGAUUGAGCAUCA
B2: chr17:45757878:45757879:+_ENSG00000108424_ENST00000290158|hu_hu|FALSE|FALSE (ssRNA)
RNA: GGGAGUUCUACAGUCCGACGAUCUGGCCUAGCUUCUACUAAUUUCAGUACAUCCUUCCCAAAUGCUGUACAUAAGUCCCCUAUUAGUCCAGCAGCACAAGCUACUACUCCAUCUGUGUGAUCCUCAUCUCCAGCAAUGUGGUCCAACAGAGGAUUGAGCAUCA
B3: chr19:16452684:16452685:+_ENSMUSG00000024639_ENSMUST00000025541|perfect_dup|FALSE|FALSE (ssRNA)
RNA: GGGAGUUCUACAGUCCGACGAUCGUUUAAGAACAGAAUCACAGAGGAGUUCUGGAACCAGGGGUAGGUGAUAAUUGUUCUAAAGAGUGCUUUGCUCUCCUCCAUGCGGUUCUCAUUGUCUGACUCCACAAGAACUUGAUCAUACAACAGAGGAUUGAGCAUCA
B4: chr5:128448638:128448639:+_ENSG00000066583_ENST00000173527|hu_mus|hu_hu_hu_mus_False|98_98 (ssRNA)
RNA: GGGAGUUCUACAGUCCGACGAUCGGCACUCGCCUUAAUUAGAUUCUGAAUUUCCUUGAACUUCGGGUGGUCUUUGUCAGCCACCAGCUGUAGGAGGACAGCCUCACUAGUGGUCACGAUGAUCCCAGUGCGGGCAAGACGCUCCAACAGAGGAUUGAGCAUCA
B5: chr17:57737884:57737885:+_ENSG00000141367_ENST00000269122|hu_mus|motif|central (ssRNA)
RNA: GGGAGUUCUACAGUCCGACGAUCGUUUCCCUGGGCGAAGAGAGCAUUAAAUUUCCGGGCAAAGAGUUCUUCAGCACCAGCGGAGUUGUUCCGCACAGCCAUUCUCAGAGCCAAGUCAGGAUUUUGUAGGACAUUGGUGAUAUACAACAGAGGAUUGAGCAUCA
B6: chr3:101400026:101400027:-_ENSG00000114391_ENST00000394077|hu_mus|FALSE|FALSE (ssRNA)
RNA: GGGAGUUCUACAGUCCGACGAUCCUACCACACUAGCGUUUCCCACCAACUCUGGGGGCAGAGACCUUCACAGGCUUCACAAUCUUUUGUUUAGGUGCUGCCUUUGUGGGGGCCUUGGCAGCAGCCAUUGCUGUCUUCUUUGAUCAACAGAGGAUUGAGCAUCA
B7: chr2:48026839:48026840:+_ENSG00000116062_ENST00000540021|hu_hu|hu_hu_hu_mus_False|18_58 (ssRNA)
RNA: GGGAGUUCUACAGUCCGACGAUCAUAGUGAGCCACUAGCGUCCUAAAUCUGGAACAGUGGCGGUCAUCCGAAAACUGACCUAUGAAAAACUUGCCCAGUGAAGUGUCCACAAAGCACACACCAUAUACACGAGUGUGACCAGACAACAGAGGAUUGAGCAUCA
B8: chr15:91426070:91426071:+_ENSG00000140564_ENST00000268171|hu_mus|FALSE|FALSE (ssRNA)
RNA: GGGAGUUCUACAGUCCGACGAUCGGCAGCCAUGGGAAGGGCAGGGUGGGUGUGGGCAUGAGAAGGUCAAGGGUCCAGCUGCUACCCCCAUUAAAAAUACAAAAAAAAAAAAAAAAAAGAAUCAGCAUCUAAAGUGAAUAAUCACAACAGAGGAUUGAGCAUCA
B9: 35171164_35172336_3352_CDS_ENSMUSG00000029104_ENSMUST00000080036|mouse|control|control (ssRNA)
RNA: GGGAGUUCUACAGUCCGACGAUCGGGGGCACUCGCUGCUAGCAAGUUUCCAGCCAAAAUCAAGGCAUCCUGAUGGGCUGAGAGAUCCAGUGGGAACCAAGCUGAUGAAAGCAAGGUGAGAAUCAUGGAGGCCAUCCCAACAGUCAACAGAGGAUUGAGCAUCA
B10: 131763144_131763264_1223_3pUTR_ENSMUSG00000079037_ENSMUST00000091288|mouse|control|control (ssRNA)
RNA: GGGAGUUCUACAGUCCGACGAUCUCACCUUGUACUCUGGGUACAAGUCAGGGGAUACACCAGUAUUUAUUCACUAGACCAAAACAAAGCCCCAACUAGCCAGCAGUUAUUUGGUGUUAUAUUCUUAUUGGCCCGGUGUUAGCACAACAGAGGAUUGAGCAUCA
B11: chr16:23113652:23113653:+_ENSMUSG00000022884_ENSMUST00000115341|mus_mus|FALSE|FALSE (ssRNA)
RNA: GGGAGUUCUACAGUCCGACGAUCCCACAAGUAUAUUAUUAAAUGAUAGAGAACAUCUAAUACAACCAUUUCUACAUAACUAGUAAAUGAAUUUCUAAGAAAAAAAGAUUUUACAGACCCCAUCUUUUAUACCCACCCCCAACACAACAGAGGAUUGAGCAUCA
B12: chr1:182620099:182620100:+_ENSMUSG00000058729_ENSMUST00000085803|mus_mus|motif|central (ssRNA)
RNA: GGGAGUUCUACAGUCCGACGAUCAACAACAAAGCUUUUAUAAAUUAUGAUAAAUUAAAAUAUUUAUUAUUAUAAUUGAUCGGUAGAACCAUGUCCCACUGUCAGUAUAUGAAACAUACACUUAAGUCCGUGUUUCCCAUCUGUCAACAGAGGAUUGAGCAUCA
B13: chr10:70744696:70744697:+_ENSG00000165732_ENST00000354185|hu_hu|motif|central (ssRNA)
RNA: GGGAGUUCUACAGUCCGACGAUCUUAAAUUAGAAAAUAUUUUCUUUGUAGAAAAUAGUAAAAAUUAUAACAUUUACCAAGCGGACCCAACAAGUUCAUUUAAACCAAAAAGUAGCUAAAUACAUUAUACAUUUAUAAAUACAGCAACAGAGGAUUGAGCAUCA
B14: chr5:32794366:32794367:+_ENSMUSG00000014956_ENSMUST00000015100|mus_mus|FALSE|FALSE (ssRNA)
RNA: GGGAGUUCUACAGUCCGACGAUCAGAAGAGAGCCAGCUAUCCAAGGCUUGUCAAAAAGGAUUCUCAUGUUCUGUGAAUCUAAAAACAAACAAACAACAAAAACCCCAAAAAACAAAACCAAUGCAGGUGAGGGUAAUACCAGACAACAGAGGAUUGAGCAUCA
B15: chr2:202488911:202488912:-_ENSG00000155755_ENST00000286196|hu_mus|hu_hu_hu_mus_False|8_98 (ssRNA)
RNA: GGGAGUUCUACAGUCCGACGAUCAUUGAAACAUUUUCAUAAUAUUGCAGUAGCAUUUCAGCAUUAUGUAACAAAAGCUCAAUUGUAAAUACAUGUAUCUUAUAAAAAUACACUUAAAAACACGAGUAAAAAUGGGAGGCGCCACAACAGAGGAUUGAGCAUCA
B16: chr4:95690885:95690886:+_ENSMUSG00000028572_ENSMUST00000156910|mus_mus|mus_mus_mus_hu_False|78_88 (ssRNA)
RNA: GGGAGUUCUACAGUCCGACGAUCUUUAGAAAAUGUUAAAUACCAUGAGCAUGCUAAGUAAUUUUAAUAUUUUAUUUUACCAGAAGUCACAGGCAAGCAGACACUACAAGAAUAUAUGAAAAUGAAACUCAACAAUAUAACUGUCAACAGAGGAUUGAGCAUCA
B17: chr7:108213676:108213677:+_ENSG00000128590_ENST00000249356|hu_hu|FALSE|FALSE (ssRNA)
RNA: GGGAGUUCUACAGUCCGACGAUCUCCAUGAAAUCUAUUUUCAGUCUGUACUGUAUGCUGAUUGGUAGAGUCAAAACCACUAAAAGAAAACAUUUUCUCCAUAUCUUCAAACAUGUCAUCAAAUAAUCCACCUCCAAAAGAAAACAACAGAGGAUUGAGCAUCA
B18: chr5:67446008:67446009:+_ENSMUSG00000037736_ENSMUST00000038188|mus_mus|FALSE|FALSE (ssRNA)
RNA: GGGAGUUCUACAGUCCGACGAUCGCCCCCAAGGGUAAGUAACACAAAUGUCUCCGGGAAUACAGUAUAUAUUAUCAGACUAGUGUCUUUGCAUUAAAAAAAAAAAAAGUUAUAGUUCAGAGUCAGAACUCGCUGGGGUAUCUACAACAGAGGAUUGAGCAUCA
B19: chr5:67446008:67446009:+_ENSMUSG00000037736_ENSMUST00000038188|mus_mus|motif|central (ssRNA)
RNA: B18 RNA with U80G, A81G
B20: chr14:89307221:89307222:+_ENSG00000165533_ENST00000346301|hu_mus|hu_hu_hu_mus_False|18_78 (ssRNA)
RNA: GGGAGUUCUACAGUCCGACGAUCUCCUGUUUGGUUAGUGCCAGGGAGCUUCAAAGACGUUCCAGGGCGUGGGACCUGAGCAAUAGCAUUUUCAUCCAGGAUCAUUUCAGCAAUUCCUUCCUGAUCUACAUCAAUUUCAUCUAUCAACAGAGGAUUGAGCAUCA
B21: chr7:7679991:7679992:-_ENSG00000106399_ENST00000396682|hu_hu|hu_hu_hu_mus_False|68_88 (ssRNA)
RNA: GGGAGUUCUACAGUCCGACGAUCUGGGAUGAAUCUUUUCCAGCUUCCCUACGAAGCACACGGGCCGGUCGAUGAAUUGUGGUAACAUGCUGGCGUUGACGCGCGCUUUGGGGAGCUGCAUUAUGUCCUCCAUGAUUCUGCCGCCAACAGAGGAUUGAGCAUCA
B22: 96788939_96789059_3507_CDS_ENSG00000066739_ENST00000359933|human|control|control (ssRNA)
RNA: GGGAGUUCUACAGUCCGACGAUCACAAACAUCUUUCAAGGAAUGAGCACCUCCUUCCUCUUCCUCCUGGUAGUGACCAUCAUUCUCCUCUUCUUCUUCAGCUGCAAUUCUCUCCAAAAUGGAAUGCAUGGCUGGUGGAUUUAUCAACAGAGGAUUGAGCAUCA

Changes are numbered by the printed parent chain. In all, about 24,000 sequences were measured (“enrichment r”: median about 0.99, highest 2% from about 3.7 on). The sample holds the highest values, similar sequences and a random draw of the others, so the mix is not that of the screen.

The assay has as its target T1, UNK ZnF1-3. The assay is described as follows: nsRBNS (natural sequence RNA bind-n-seq); RBNS binding buffer (assumed for nsRBNS): 25 mM Tris pH 7.5, 150 mM KCl, 3 mM MgCl2, 0.01% Triton X-100, 500 ug/ml BSA, 20 U/ml SUPERase-In, 4 C; UNK is unkempt and MSI1 is Musashi-1; names of the RNAs are library labels; protein concentration not given here; high values mean tight binding.
The molecule B1 came in with a binding signal of 0.845 enrichment R.
The same measure for B2: 1.02 enrichment R; for B3: 0.726 enrichment R; for B4: 0.728 enrichment R.
On to B5, for which the binding signal was 2.06 enrichment R.
The same measure for B6: 0.756 enrichment R; for B7: 1.26 enrichment R.
The same measure for B8: 19.6 enrichment R; for B9: 1.2 enrichment R; for B10: 0.474 enrichment R.
The same measure for B11: 3.96 enrichment R.
Regarding B12, the binding signal turned out to be 7.41 enrichment R.
The same measure for B13: 3.65 enrichment R; for B14: 1.31 enrichment R; for B15: 0.677 enrichment R.
The result for B16 reads 3.29 enrichment R.
B17 displayed a binding signal of 1.22 enrichment R.
For B18, the binding signal was 5.07 enrichment R.
Molecule B19 displayed a binding signal of 3.48 enrichment R.
Take B20: the binding signal was 0.843 enrichment R.
B21 returned a binding signal of 0.498 enrichment R.
Consider B22, for which the binding signal amounted to 1 enrichment R.
